High-throughput results deposited in PubChem by University of Kansas High Throughput Screening Laboratory.
Pf apPOL block = Pf-apPOL DNA polymerase inhibition. Recombinant Pf-apPOL, molecular beacon fluorescence, 1.5 h. inhibition, % at 10 µM. hit rate 0.25% among 210,000
mHTT-CaM PPI inh = inhibitors of human mutant huntingtin-calmodulin interaction | AID 1671202 | inhibition, % at 15 µM | AlphaScreen His-mHTT/GST-CaM binding, luminescence | hit rate 3.6% among 190,000 | P42858;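 also: 0% = both proteins with DMSO and 100% = one protein alone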
* hit, by the source's call. A selection: hits, their analogues and other compounds. The true share with any hit is near 3.6%. Rule as the data show it: active = inhibition above about 50%; inactive = the rest.

What do the screens show for `O=[N+]([O-])C1=Cc2ccccc2OC1c1ccccc1` (stereo not drawn)?
mHTT-CaM PPI inh: 36

Results for CCN(CC)CCC(c1ccc(N(C)C)cc1)c1c(OC)cc(OC)c2c(C)cc(=O)oc12 (stereo not drawn) ?
Pf apPOL block: -1; mHTT-CaM PPI inh: 94*

Results for O=C(Nc1ccc(F)cc1F)N1CCC2(CC1)Nc1ccccc1-n1cccc12 ?
Pf apPOL block: 7; mHTT-CaM PPI inh: 54*

How did Cn1nc(COCc2ccccc2)c2c1CCN(S(=O)(=O)c1ccc3c(c1)CCC3)C2 do in these assays?
Pf apPOL block: -2; mHTT-CaM PPI inh: 56*

How did Nc1cccc(C(=O)Nc2ccccc2)c1 do in these assays?
Pf apPOL block: -5; mHTT-CaM PPI inh: -2

What do the screens show for `COc1ccccc1NC(=O)c1c(NCc2ccccn2)sc2c1CCCC2`?
Pf apPOL block: -16; mHTT-CaM PPI inh: 50*

What do the screens show for `COc1ccc(/C=C2\SC(=N)N(c3nonc3N)C2=O)cc1`?
Pf apPOL block: -6; mHTT-CaM PPI inh: -1

Results for OC[C@@H]1[C@@H](c2ccccc2)C(c2cccc(Cl)c2)=NN1c1ccccc1 ?
Pf apPOL block: -6; mHTT-CaM PPI inh: 59*

Results for CCC(=O)Nc1cccc(-c2noc(C3CCCN(C(=O)COc4cccc(C)c4)C3)n2)c1 (stereo not drawn) ?
Pf apPOL block: -1; mHTT-CaM PPI inh: 79*

Results for Cc1ccc(NC(=O)N2CCC(n3cnc4c(C)cccc4c3=O)CC2)c(C)c1 ?
Pf apPOL block: 0; mHTT-CaM PPI inh: 0

Results for COc1ccc(OC)c(/C=C(\C#N)c2[nH]nc(N)c2C#N)c1 ?
Pf apPOL block: -64; mHTT-CaM PPI inh: 61*

Results for CC1CCCN(Cc2c(O)ccc3c2OC(=Cc2ccc4c(c2)OCO4)C3=O)C1 (stereo not drawn) ?
Pf apPOL block: -6; mHTT-CaM PPI inh: 20

What do the screens show for `O=C(Cc1ccccc1Cl)N1CCC2(C1)C(=O)Nc1ccccc12` (stereo not drawn)?
Pf apPOL block: -6; mHTT-CaM PPI inh: 1

What do the screens show for `COc1cc(C=CC(=O)NCC2(O)CCc3ccccc3C2)cc(OC)c1OC` (stereo not drawn)?
Pf apPOL block: -3; mHTT-CaM PPI inh: 3

What do the screens show for `CC(C)(C)NC(=O)c1nn2c(c1Cl)NC(c1ccccc1)CC2C(F)(F)F` (stereo not drawn)?
Pf apPOL block: 2; mHTT-CaM PPI inh: 11

Results for N=c1c(C(=O)NCc2cccnc2)cc2c(=O)n3ccccc3nc2n1Cc1ccco1 ?
Pf apPOL block: -8; mHTT-CaM PPI inh: 4

Results for O=C(CSc1ccc(F)cc1)Nc1nnc(C2CC(=O)N(c3ccccc3)C2)o1 (stereo not drawn) ?
Pf apPOL block: 4; mHTT-CaM PPI inh: 21

What do the screens show for `CC(C)(C)C1CC=C2C(C#N)=C(N)C(C#N)(C#N)C(CCc3ccccc3)C2C1` (stereo not drawn)?
Pf apPOL block: -12; mHTT-CaM PPI inh: 65*

How did COc1cccc(NC(=O)c2ccccc2Cl)c1 do in these assays?
Pf apPOL block: 3; mHTT-CaM PPI inh: -11

What do the screens show for `Cc1cc(Nc2ccc(O)cc2)c2cc(Cl)ccc2n1`?
Pf apPOL block: -7; mHTT-CaM PPI inh: 17

Results for Cc1ccc(NC(=O)CN(C)S(=O)(=O)c2ccc3[nH]c4c(c3c2)CCCC4)cc1 ?
Pf apPOL block: 0; mHTT-CaM PPI inh: 48

How did O=C1NC(=Nc2ccccc2Cl)S/C1=C/c1ccc(F)cc1 do in these assays?
Pf apPOL block: -4; mHTT-CaM PPI inh: 76*

Results for CCN1C(=Cc2c3ccccc3cc[n+]2CC)C=Cc2ccccc21 ?
Pf apPOL block: 0; mHTT-CaM PPI inh: 63*

Results for COc1ccc(C2CC(=O)NC(SCC(=O)Nc3ccc(C)c(Cl)c3)=C2C#N)cc1OC (stereo not drawn) ?
Pf apPOL block: 11; mHTT-CaM PPI inh: 26

Results for CC(C)CC(=O)Nc1cccc(NC(=O)c2cccs2)c1 ?
Pf apPOL block: 0; mHTT-CaM PPI inh: -2

How did O=C(Cc1cccs1)N1CCCC(c2ccnc(Nc3cccc(F)c3)n2)C1 (stereo not drawn) do in these assays?
Pf apPOL block: -6; mHTT-CaM PPI inh: 75*

Results for CC(=O)COc1ccc2c(c1)OC(=CC1=Cc3ccccc3OC1C)C2=O (stereo not drawn) ?
Pf apPOL block: -7; mHTT-CaM PPI inh: 9

Results for CC1Cc2ccccc2N1C(=O)c1ccc(N2CCCCC2)c([N+](=O)[O-])c1 (stereo not drawn) ?
Pf apPOL block: 1; mHTT-CaM PPI inh: 63*

What do the screens show for `c1ccc(-c2ccc(-c3ccccn3)nn2)nc1`?
mHTT-CaM PPI inh: 100*

How did N=C1S/C(=C\c2ccc(-c3ccccc3F)o2)C(=O)N1c1nccs1 do in these assays?
Pf apPOL block: 1; mHTT-CaM PPI inh: 27

What do the screens show for `Cc1cccc(CS(=O)(=O)NCC(c2ccccc2)N(C)C)c1` (stereo not drawn)?
Pf apPOL block: -1; mHTT-CaM PPI inh: -5

How did O=C(O)C1C2C=CC(O2)C1C(=O)Nc1ccccc1F (stereo not drawn) do in these assays?
Pf apPOL block: 2; mHTT-CaM PPI inh: 6

Results for CCn1ccc2oc(C)c(C(=O)N3CCN(c4cc(C)ccc4C)CC3)c2c1=O ?
Pf apPOL block: -2; mHTT-CaM PPI inh: 85*

What do the screens show for `CN1CCCN(C(=O)C2CCCN(c3cnn(C)c(=O)c3)C2)CC1` (stereo not drawn)?
Pf apPOL block: -6; mHTT-CaM PPI inh: -5

Results for CC1(C(=O)NCc2ccc(F)cc2)CCCN(C(=O)Nc2ccccc2Br)C1 (stereo not drawn) ?
Pf apPOL block: 1; mHTT-CaM PPI inh: 6

What do the screens show for `Cc1cc(-c2cc(Cl)ccc2O)n[nH]1`?
Pf apPOL block: -4; mHTT-CaM PPI inh: 6

Results for CCN(Cc1ccccc1)C(=O)c1oc2ccc(S(=O)(=O)N3CC(C)CC(C)C3)cc2c1C (stereo not drawn) ?
Pf apPOL block: -5; mHTT-CaM PPI inh: 7

How did CCCNC(=O)c1nc(N2CCCC2)c2c(C)cc(C)nc2n1 do in these assays?
Pf apPOL block: 4; mHTT-CaM PPI inh: -2

What do the screens show for `CCc1ccc(S(=O)(=O)NCCc2csc3nc(-c4cccc(F)c4)nn23)s1`?
Pf apPOL block: -5; mHTT-CaM PPI inh: -13

Results for O=C(O)COc1ccc2c(c1)OC(=Cc1cccc(Br)c1)C2=O ?
Pf apPOL block: 15; mHTT-CaM PPI inh: -3

How did COc1ccccc1NC(=O)N1CC(C)Oc2ccc(C)cc21 (stereo not drawn) do in these assays?
Pf apPOL block: -4; mHTT-CaM PPI inh: -2

Results for Cc1cccc(NC(=O)C(=O)NCC(O)c2ccccc2)c1 (stereo not drawn) ?
Pf apPOL block: -4; mHTT-CaM PPI inh: -6

How did Cc1ccc(NC(=O)CSc2nc3c([nH]c4ccccc43)c(=O)n2C)cc1Cl do in these assays?
Pf apPOL block: 0; mHTT-CaM PPI inh: 18

Results for O=C(O)c1ccc(CN2CCOCC2)cc1 ?
Pf apPOL block: -3; mHTT-CaM PPI inh: -2

What do the screens show for `CCC(=O)N1CCc2cc(Br)cc(S(=O)(=O)NCc3cccs3)c21`?
Pf apPOL block: -4; mHTT-CaM PPI inh: 6

How did CC(C)Cn1c(=O)c(N2CCN(S(=O)(=O)c3cccs3)CC2)nc2ccncc21 do in these assays?
Pf apPOL block: -6; mHTT-CaM PPI inh: -1

How did CC1CC(C)CN(S(=O)(=O)N2CCCC(C(=O)NC3CCCC(C)C3C)C2)C1 (stereo not drawn) do in these assays?
Pf apPOL block: -13; mHTT-CaM PPI inh: 1

What do the screens show for `CCCn1cc(C2=CCN(S(=O)(=O)c3ccc(F)c(C)c3)CC2)c2cccnc21`?
Pf apPOL block: 0; mHTT-CaM PPI inh: 38

Results for O=c1c(-[n+]2ccccc2)cc2[nH]c3ccccc3c2n1-c1ccccc1 ?
Pf apPOL block: -1; mHTT-CaM PPI inh: 14

What do the screens show for `CC1CCCN(S(=O)(=O)c2ccc(Cl)cc2)C1` (stereo not drawn)?
Pf apPOL block: -4; mHTT-CaM PPI inh: -14
